Experiment [1] can be described thus: qHTS assay to identify small molecule antagonists of the glucocorticoid receptor (GR) signaling pathway - cell viability counter screen (AID 720693). Further: nearly all actives have a fitted effect of over 55% in size. Further: potency means the concentration at half of the fitted maximal effect.
The nature of experiment [2]: qHTS assay for identifying genotoxic compounds that show differential cytotoxicity against isogenic chicken DT40 cell lines with known DNA damage response pathways - wild type cell line (AID 743012). Further: nearly all actives have a fitted effect of over 60% in size. Further: potency means the concentration at half of the fitted maximal effect. The method, boiled down:
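Endpoint: CellTiter-Glo luminescence, 30 min RT. Cells: wild type DT40, 300/well. Exposure: compounds in DMSO, 40 h, 37 C/5% CO2, after ~0.5 h pre-incubation.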
In general terms: qHTS replaces the single test concentration by a dilution series.

The nature of experiment [3]: qHTS assay for identifying genotoxic compounds that show differential cytotoxicity against isogenic chicken DT40 cell lines with known DNA damage response pathways - Rev3 mutant cell line (AID 743014). Further: nearly all actives have a fitted effect of over 55% in size. Further: potency means the concentration at half of the fitted maximal effect.
Experiment [4] in a line: qHTS assay for identifying genotoxic compounds that show differential cytotoxicity against isogenic chicken DT40 cell lines with known DNA damage response pathways - Rad54/Ku70 mutant cell line (AID 743015). Further: nearly all actives have a fitted effect of over 60% in size. Further: potency means the concentration at half of the fitted maximal effect.
Experiment [5] can be described thus: qHTS assay to identify small molecule antagonists of the androgen receptor (AR) signaling pathway - cell viability counter screen (AID 743033; further: nearly all actives have a fitted effect of over 45% in size; further: potency means the concentration at half of the fitted maximal effect).
A short description of experiment [6]: qHTS assay to identify small molecule antagonists of the androgen receptor (AR) signaling pathway using the MDA cell line - cell viability counter screen (AID 743041; further: nearly all actives have a fitted effect of over 45% in size; further: potency means the concentration at half of the fitted maximal effect). The essentials:
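Viability read by CellTiter-Fluor fluorescence in the same wells as the antagonist screen, added after 15.5 h of a 16 h, 37C exposure. Human breast carcinoma MDA-kb2 AR-luc cells, compounds co-dosed with agonist R1881.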

Experiment [7] deals with Androgen receptor (Homo sapiens) (UniProt P10275). Briefly: qHTS assay to identify small molecule agonists of the androgen receptor (AR) signaling pathway (AID 743036; active means well fitted activation curve with a large enough effect in the signal ratio in the repeat runs, with a control signal flat, not every such curve was filed as active; the % refers to the signal ratio). The essentials: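 Reporter line: GeneBLAzer AR-UAS-bla-GripTite (HEK293). Steps: plate cells, 4 h rest, add compounds, 16 h at 37C, add LiveBLAzer B/G substrate, 2 h at RT, read fluorescence.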
Sequence of Androgen receptor (Homo sapiens) (P10275 whole entry, looked up): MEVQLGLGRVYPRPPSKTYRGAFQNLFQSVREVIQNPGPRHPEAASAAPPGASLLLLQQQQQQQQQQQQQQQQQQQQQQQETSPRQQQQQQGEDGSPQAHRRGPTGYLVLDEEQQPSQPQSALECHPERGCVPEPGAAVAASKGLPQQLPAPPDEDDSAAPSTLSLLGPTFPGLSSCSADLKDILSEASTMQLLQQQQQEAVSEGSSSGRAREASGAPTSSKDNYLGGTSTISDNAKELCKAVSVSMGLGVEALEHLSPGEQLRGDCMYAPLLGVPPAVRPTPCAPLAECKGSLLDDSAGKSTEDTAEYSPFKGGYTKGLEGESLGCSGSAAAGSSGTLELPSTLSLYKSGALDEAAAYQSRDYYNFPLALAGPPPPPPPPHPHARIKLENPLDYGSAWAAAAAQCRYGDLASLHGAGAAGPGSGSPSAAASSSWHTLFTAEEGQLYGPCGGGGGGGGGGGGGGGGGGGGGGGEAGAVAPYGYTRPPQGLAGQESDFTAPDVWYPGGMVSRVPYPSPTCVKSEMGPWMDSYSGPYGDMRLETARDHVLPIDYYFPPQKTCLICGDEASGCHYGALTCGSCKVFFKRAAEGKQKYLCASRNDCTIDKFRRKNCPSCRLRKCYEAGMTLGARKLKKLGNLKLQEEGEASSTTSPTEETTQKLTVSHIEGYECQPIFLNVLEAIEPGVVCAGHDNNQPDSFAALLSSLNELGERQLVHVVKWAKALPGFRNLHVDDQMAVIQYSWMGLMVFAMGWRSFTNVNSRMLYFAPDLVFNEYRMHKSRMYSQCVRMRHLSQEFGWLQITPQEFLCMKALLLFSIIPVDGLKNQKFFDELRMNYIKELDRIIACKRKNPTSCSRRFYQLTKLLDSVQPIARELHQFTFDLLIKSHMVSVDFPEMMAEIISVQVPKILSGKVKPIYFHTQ
For experiment [8] the target is unchanged. Put plainly: qHTS assay to identify small molecule agonists of the androgen receptor (AR) signaling pathway using the MDA cell line (AID 743040; further: nearly all actives have a fitted effect of over 20% in size; further: potency means the concentration at half of the fitted maximal effect). The conditions noted are these: MDA-kb2 AR-luc cells, MMTV luciferase, 16 h; activity change: at 70.3 µM (top of the series), stronger effect = higher value. The method, boiled down: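 Luciferase agonist assay: 16 h compound exposure at 37C without CO2 in MDA-kb2 AR-luc cells, whose MMTV promoter responds to both AR and GR. Luminescence measured after 30 min room-temperature incubation with ONE-Glo.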

Experiment [9] shares this target. Briefly: qHTS assay to identify small molecule antagonists of the androgen receptor (AR) signaling pathway using the MDA cell line (AID 743042; further: nearly all actives have a fitted effect of over 55% in size; further: potency means the concentration at half of the fitted maximal effect). The method, boiled down: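 Antagonist mode: compounds plus R1881 agonist added to MDA-kb2 AR-luc cells, incubated 16 h at 37C. Luciferase reporter luminescence quantified, with multiplexed CellTiter-Fluor readout for cell viability.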

Where “and” joins values, the source holds several entries; their conditions need not be identical. Equal entries are not always repeated. Results filed as inconclusive are left out. A structure can be active in one record and inactive in another. Calls of active or inactive are those of the source. Unless noted, the call rests on the fitted dose curve; in most records, active means well fitted curve in the direction sought with a large enough effect in the repeat runs; inconclusive means weak or mixed curves; inactive means no such curve, though single readings can be large; an effect the other way counts as inactive or inconclusive.

The record followed here is PubChem BioAssay (Tox21).
On the % scale 0 is the no-effect control and ±100 the full control effect.

`C=CCN1C[C@H](C)N([C@H](c2ccc(C(=O)N(CC)CC)cc2)c2cccc(OC)c2)C[C@H]1C`: the Potency entry in experiment [1], in experiment [5] and in experiment [6] was “inactive” throughout. Besides, the Potency is 8.41 µM (active) in experiment [2], 13.3 µM (active) in [3] and 18.8 µM (active) in experiment [4].
On to `CC(C)(C)NCC(O)c1ccccc1Cl` (stereo unspecified), for which the Potency result in experiment [1], in [2], in [3], in [4], in experiment [5] and in experiment [6] was “inactive” in each case.
`C[N+]1(CCC(C(N)=O)(c2ccccc2)c2ccccc2)CCCCC1`: the Potency entry in experiment [1], in experiment [2], in experiment [3], in experiment [4], in experiment [5] and in experiment [6] was “inactive” in each case.
With `N#CC(C#N)=C(C#N)C#N`, the Potency result in experiment [1], in [2], in experiment [3], in experiment [4], in experiment [5] and in experiment [6] was “inactive” throughout.
As to `Cc1ccccc1`, the Potency entry in experiment [1], in [2], in experiment [3], in experiment [4], in [5] and in [6] was “inactive” each time.
On to `O=C(O)C(O)C(O)C(=O)O` (stereo unspecified), for which the Potency entry in [1], in [2], in experiment [3], in experiment [4], in experiment [5] and in [6] was “inactive” each time.
For `C[N+]1(CCF)[C@@H]2CC[C@H]1CC(OC(=O)C(O)(c1ccccc1)c1ccccc1)C2` (stereo partly specified), the Potency entry in experiment [1], in [2], in [3], in experiment [4], in [5] and in experiment [6] was “inactive” in each case.
`C[C@H]1O[C@H](OC2[C@@H](O)[C@@H](O)C(O)[C@H](O)[C@H]2O)[C@@H](N)C[C@@H]1N=C(N)C(=O)O` (stereo partly specified): the Potency result in [1], in experiment [2], in experiment [3], in experiment [4], in experiment [5] and in [6] was “inactive” throughout.
Consider `O=[N+]([O-])O[C@H]1CO[C@H]2[C@@H]1OC[C@H]2O[N+](=O)[O-]`, for which the Potency entry in experiment [1], in experiment [2], in experiment [3], in [4], in experiment [5] and in experiment [6] was “inactive” in each case.
Consider `C[C@@H]1C[C@@H]([C@H](O)CC2CC(=O)NC(=O)C2)C(=O)[C@@H](C)C1`, for which the Potency entry in [1] and in experiment [6] was “inactive” each time. Moreover, the Potency in [2] is 59.6 nM (active) and 108 nM (active); in experiment [3], 119 nM (active) and 60.8 nM (active); in experiment [4] it was 133 nM (active) and 121 nM (active); in experiment [5], 379 nM (active) and 97.2 nM (active).
As to `CCCCC1C(=O)NC(=O)N(C2CCCCC2)C1=O` (stereo unspecified), the Potency entry in [1], in experiment [2], in [3], in experiment [4], in [5] and in [6] was “inactive” throughout.
For the compound `CCCBr`, the Potency entry in experiment [1], in experiment [2], in [3], in experiment [4], in experiment [5] and in [6] was “inactive” in each case.
Consider `CN1C(=O)CN=C(c2ccccc2)c2cc([N+](=O)[O-])ccc21`, for which the Potency entry in [1], in experiment [2], in experiment [3], in experiment [5], in [7] and in [6] was “inactive” each time. Moreover, the Potency entry in [9] was “inactive”. Further, the Potency in experiment [8] is 1.88 µM (active).
On to `CCOC(=O)C1OC1(C)c1ccccc1` (stereo unspecified), for which the Potency entry in experiment [1], in [2], in experiment [3], in experiment [4], in experiment [5] and in experiment [6] was “inactive” each time.
Turning to `c1ccc2sc(SNC3CCCCC3)nc2c1`, the Potency entry in experiment [1], in [5] and in experiment [6] was “inactive” each time. In addition, the Potency result was “inactive and 61.1 µM (active)” in experiment [2]; “inactive and 61.1 µM (active)” in experiment [3]; “inactive and 54.5 µM (active)” in experiment [4].
For the compound `CCCCCCCCCCCCN=C(N)N`, the values for the viability change, negative = cytotoxic in [1] and in [6] were -13.6% [at 3.15 µM] (inactive) and -10.3% [at 3.79 µM] (inactive), respectively. Also, the Potency in experiment [2] was 0.845 µM (active); in experiment [3], 1.89 µM (active); in [4], 1.06 µM (active).
As to `C[C@H](N)[C@H](O)c1ccc(O)c(O)c1`, the Potency result in experiment [1], in experiment [5] and in experiment [6] was “inactive” in each case. The Potency in [2] is 13.3 µM (active); in experiment [3], 11.9 µM (active); in experiment [4], 16.8 µM (active).
As for `CC(Cc1ccccc1)NCc1ccccc1Cl` (stereo unspecified), the Potency result in [1], in experiment [5] and in experiment [6] was “inactive” throughout. The values for the Potency in experiment [2], in experiment [3] and in experiment [4] were 18.8 µM (active), 15 µM (active) and 18.8 µM (active), respectively.
Consider `Cc1nc2ccccc2c(=O)n1-c1ccccc1Cl`, for which the Potency entry in [1], in experiment [5] and in experiment [6] was “inactive” throughout. Further, the Potency in [2] was 42.4 µM (active); in experiment [3], 59.8 µM (active).
As to `CCCCCCCCCCCCCCCl`, the Potency result in experiment [1], in [2], in experiment [3], in [4], in experiment [5] and in experiment [6] was “inactive” throughout.
As to `c1ccc2c(c1)sc1ccccc12`, the Potency entry in experiment [1], in experiment [2], in [4], in experiment [5] and in [6] was “inactive” in each case.
Turning to `O=C1c2ccccc2C(=O)N1SC(Cl)(Cl)Cl`, the Potency in [1] was 17.1 µM (active) and 13.8 µM (active); in experiment [2] it was 603 nM (active) and 154 nM (active); in [3] it was 67.6 nM (active) and 109 nM (active); in experiment [4] it was 135 nM (active) and 154 nM (active); in experiment [5], 2.71 µM (active) and 3.09 µM (active); in experiment [6], 21.7 µM (active).
For `CCCN(CCOc1c(Cl)cc(Cl)cc1Cl)C(=O)n1ccnc1`, the Potency result in experiment [1] and in experiment [6] was “inactive” throughout. Also, the Potency is 27.3 µM (active) in [2]; 31.3 µM (active) and 30.6 µM (active) in experiment [3]; 49.6 µM (active) and 27.3 µM (active) in experiment [4]; 25.1 µM (active) in experiment [5].
Consider `COP(=O)(OC)OC(Br)C(Cl)(Cl)Br` (stereo unspecified), for which the Potency entry in experiment [1], in experiment [8] and in experiment [6] was “inactive” in each case. Also, the Potency in [2] is 30.7 µM (active) and 13.7 µM (active); in experiment [3], 13.7 µM (active); in experiment [4], 38.6 µM (active) and 21.7 µM (active); in experiment [9], 68.7 µM (active) and 61.1 µM (active).
For `CC(O)CN1CCN(CC(=O)[O-])CCN(CC(=O)[O-])CCN(CC(=O)[O-])CC1.[Gd+3]` (stereo unspecified), the Potency entry in experiment [1], in experiment [2], in experiment [3], in experiment [4], in experiment [5] and in [6] was “inactive” throughout.
As to `CCOC(=O)NC(O)C(Cl)(Cl)Cl` (stereo unspecified), the Potency result in [1], in experiment [2], in experiment [3], in experiment [4], in experiment [5] and in experiment [6] was “inactive” in each case.
